Screens from PubChem BioAssay.
In the library only some 9.2% were active in any assay of this set; here they are far more common.
NPC1 promoter act: qHTS Assay for NPC1 Promoter Activators; Huh7 NPC1 promoter luciferase reporter, 24 h; AID 485313, 2010; hit rate 2.4% among 320,000; Potency, µM (titrated, usually from 9.22 µM), without a hit: top-dose activation, hits mostly activators; further: % of control where 0% means no effect; nearly all actives have a fitted effect of over 60% in size
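NPC1 promoter–luciferase Huh7 cells; 24 h compound; luminescence.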
FLuc counter: qHTS profiling assay for firefly luciferase inhibitor/activator using purifed enzyme and Km concentrations of substrates (counterscreen for miR-21 project); purified FLuc, Km substrates, luminescence inhibition; Luciferin 4-monooxygenase (Photinus pyralis), P08659; hit rate 6.9% among 360,000; AID 588342, 2011; Potency, µM (top dose mostly 57.5 µM), for the others: at the highest dose activity change, negative = inhibition, hits mostly inhibitors;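 further: plate controls were vehicle for no effect and reference inhibitor for full effect; nearly all actives have a fitted effect of over 55% in size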
Target sequence (P08659 whole entry, looked up): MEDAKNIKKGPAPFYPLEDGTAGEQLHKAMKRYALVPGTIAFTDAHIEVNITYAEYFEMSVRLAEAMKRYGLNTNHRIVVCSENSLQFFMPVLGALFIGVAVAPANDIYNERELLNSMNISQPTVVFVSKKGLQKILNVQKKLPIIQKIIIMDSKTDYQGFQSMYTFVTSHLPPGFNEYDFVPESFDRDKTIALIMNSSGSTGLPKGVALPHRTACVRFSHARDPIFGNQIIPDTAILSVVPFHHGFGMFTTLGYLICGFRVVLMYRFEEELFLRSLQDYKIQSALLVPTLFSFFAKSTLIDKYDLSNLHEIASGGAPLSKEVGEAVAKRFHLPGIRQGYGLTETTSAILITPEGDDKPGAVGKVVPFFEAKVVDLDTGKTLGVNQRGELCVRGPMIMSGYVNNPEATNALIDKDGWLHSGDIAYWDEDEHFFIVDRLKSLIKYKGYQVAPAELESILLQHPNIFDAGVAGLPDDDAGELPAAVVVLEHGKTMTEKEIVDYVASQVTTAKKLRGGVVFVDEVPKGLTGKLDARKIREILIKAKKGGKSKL
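Purified P. pyralis luciferase (10nM final) with 10uM D-luciferin and 10uM ATP (Km levels) in 50mM Tris acetate pH 7.5, 10mM Mg acetate, 0.01% Tween-20, 0.05% BSA; qHTS 6-point titration, ~60 µM downward; luminescence read.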
SMN2 splice enh: qHTS Assay for Enhancers of SMN2 Splice Variant Expression; AID 1458, 2008; HEK293 SMN2-luciferase splicing reporter, luminescence, 30-36 h; hit rate 2.8% among 210,000; Potency, µM (top dose mostly 46.1 µM), without a hit: top-dose activity change, positive = activation, actives largely listed as activators; further: % of control where 0% means no effect; nearly all actives have a fitted effect of over 55% in size
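HEK293 cells carry an SMN2 […]–luciferase reporter in which exon 7 inclusion puts luciferase in frame. Cells were plated 10-12 h before compound addition, then incubated 30-36 h at 37C. ONE-Glo luminescence was read; sodium butyrate at 4.5 mM final served as control.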
Rab9 promoter act: qHTS Assay for Rab9 Promoter Activators | Huh7 Rab9 promoter-luciferase reporter, luminescence, 24 h | Potency, µM (doses to about 9.22 µM), for inactives: at the highest dose activation, negative = inhibition, usual class: activators | hit rate 2.8% among 320,000 | AID 485297, 2010; further: % of control where 0% means no effect; nearly all actives have a fitted effect of over 60% in size
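Luminescence read-out: Huh7 cells stably expressing Rab9-luciferase, treated 24 h with compound at 37 °C, then lysed with luciferase reagent for 10 min at ambient before reading.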
ELG1 genotoxic: qHTS screen for small molecules that induce genotoxicity in human embryonic kidney (HEK293T) cells expressing luciferase-tagged ELG1; Potency, µM (series often up to 46 µM), for inactives: at the top dose activity change, positive = activation, actives largely listed as activators; hit rate 1.3% among 330,000; HEK293T ELG1-luciferase reporter, luminescence, 16 h; AID 504466, 2011; further: % of control where 0% means no effect; nearly all actives have a fitted effect of over 60% in size
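16 hr compound incubation (37 °C, 5% CO2) of HEK293T cells carrying luciferase-tagged ELG1; luciferase then measured by ONE-Glo luminescence after 30 min at RT.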
ELG1 DNA repair: qHTS screen for small molecules that inhibit ELG1-dependent DNA repair in human embryonic kidney (HEK293T) cells expressing luciferase-tagged ELG1. HEK293T ELG1-luciferase reporter, luminescence, 16 h; DNA damage induced by 5-fluorouridine. Potency, µM (titrated, usually from 46.1 µM), for inactives: at the highest dose activity change, negative = inhibition, hits mostly inhibitors. hit rate 2.3% among 330,000. AID 504467, 2011; further: on the % scale 0 is the no-effect control and ±100 the full control effect; nearly all actives have a fitted effect of over 55% in size
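5-Fluorouridine DNA damage + compound/DMSO, 2,000 cells/well, 16 h, 37 °C/5% CO2. ONE-Glo, 30 min RT, luminescence. Readout = decrease in reporter signal.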
Active calls of the source: *; ? = inconclusive; . = no result given. The call rests on the fitted dose curve; in most records, active means well fitted curve in the direction sought with a large enough effect; inconclusive means small, poorly fitted or top-dose-only effect, or another doubt; inactive means no such curve, though single readings can be large; an effect the other way counts as inactive or inconclusive. Potency means the concentration at half of the fitted maximal effect.

SMILES | NPC1 promoter act | FLuc counter | SMN2 splice enh | Rab9 promoter act | ELG1 genotoxic | ELG1 DNA repair
O=C(O)CCC(=O)Nc1ccc(-c2nnc(-c3ccco3)o2)cc1 | 1.5% | ? | 1.3% | -8.5% | 2.8% | 25.0%
O=C(c1cc2nc(-c3ccc(Cl)cc3)cc(C(F)(F)F)n2n1)N1CCOCC1 | -1.6% | -1.2% | . | -1.0% | -2.5% | 6.1%
O=C(COC(=O)c1ccccc1[N+](=O)[O-])c1ccc(C2CCCCC2)cc1 | -2.1% | 0.135µM* | -55.7% | 9.0% | 2.2% | ?
Cc1cc(C(=O)Nc2cccc(NC(=O)c3ccco3)c2)ccc1[N+](=O)[O-] | -3.2% | 19µM* | . | -0.4% | -10.0% | ?
COc1ccccc1N/N=C/c1ccc2c(c1)OCO2 | 10.4% | 9.53µM* | -14.7% | 0.7% | 17.2% | ?
O=C1/C(=C\c2ccc3c(c2)OCO3)CCC/C1=C/c1ccc2c(c1)OCO2 | -2.8% | ? | -11.4% | 0.3% | 0.8% | 7.7%
CCOC(=O)N1CCC(NC(=O)c2ccc3c(c2)N(Cc2ccc(F)cc2)CCS3)CC1 | -4.1% | 0.8% | -45.5% | -0.3% | -27.0% | 18.4µM*
CC(C)CN(C(=O)c1cccc(S(=O)(=O)N2CCN(c3ccc(F)cc3)CC2)c1)C1CCS(=O)(=O)C1 (centres undefined) | -2.5% | 2.6% | . | -0.5% | 1.2% | -3.8%
Cc1cccnc1NC(=O)Nc1ccc(F)cc1 | ? | ? | 17.2% | ? | ? | ?
O=C(CNC(=O)c1ccccc1)N/N=C/c1ccc([N+](=O)[O-])s1 | -1.8% | -5.6% | -40.6% | -14.6% | -17.3% | 6.51µM*
CSc1ccc(/C=N/Nc2nc(C)cc(=O)[nH]2)cc1 | 16.1% | ? | 23.4% | 25.7% | 9.9% | ?
CCc1cccc(NC(=S)N2CCC(c3ccccc3)C2)c1 (centres undefined) | ? | 23.9µM* | 68.4% | ? | 13.6% | ?
O=C(CSc1ccc(-c2ccc(Cl)cc2)nn1)N1CCCc2ccccc21 | -2.0% | 15.1µM* | -27.2% | 4.5% | -3.6% | 9.0%
CCN(CC(=O)Nc1ccccc1C(=O)Nc1ccccc1)Cc1nc2ccccc2c(=O)[nH]1 | -2.9% | 1.1% | 12.5% | -3.7% | -12.5% | 10.3µM*
CCOc1ccc(C(=O)NC(=S)Nc2cccc(NC(=O)c3ccco3)c2)cc1[N+](=O)[O-] | -0.5% | -1.1% | 3.7% | -4.8% | -3.4% | 23.1µM*
COc1cc(C)ccc1OCCOc1c(Cl)cc(Cl)cc1Cl | -1.5% | ? | . | 7.9% | -0.3% | 13.8%
CCc1ccc2nc(N3CCN(C(=O)c4ccco4)CC3)sc2c1 | . | 10.7µM* | . | . | . | .
COc1cccc(Nc2nc(CC(C)=O)ns2)c1 | ? | ? | 17.0% | 26.5% | ? | ?
CCC(=O)OCn1nnc2ccccc2c1=O | 4.6% | 0.9% | -43.3% | -3.8% | 3.4% | -6.8%
Fc1ccc(Nc2ccc3ccccc3n2)c(F)c1 | 0.398µM* | 0.757µM* | 5.01µM* | 0.126µM* | 0.82µM* | ?
CCCOc1ccc(C(=O)Nc2ccc(NC(=O)c3ccccc3)c(C)c2)cc1 | . | -0.8% | 14.9% | . | . | .
CCc1ccc(S(=O)(=O)c2c(C(=O)c3ccccc3)cnc3ccc(CC)cc23)cc1 | . | -2.5% | -20.9% | . | . | .
CN(C)c1ccc(-c2nc(Nc3ccncc3)c3ccccc3n2)cc1 | . | . | 11.2µM* | . | . | .
CN(C)C1(CN=Cc2cc(Cl)cc([N+](=O)[O-])c2O)CCCCC1 | -3.1% | -1.3% | . | -3.6% | 0.1% | ?
C/C=C(\C)c1nnc(NC(=O)c2ccco2)s1 | ? | 15.1µM* | 12.6µM* | ? | 16.4µM* | ?
SMILES | NPC1 promoter act | FLuc counter | SMN2 splice enh | Rab9 promoter act | ELG1 genotoxic | ELG1 DNA repair
COCCNC(=O)c1cc(-c2ccccc2OC)on1 | 8.7% | 21.3µM* | 35.6% | ? | ? | ?
CO/N=C/CC(=O)c1cnc(-c2ccc(Cl)cc2)s1 | ? | ? | 25.1µM* | ? | ? | ?
COc1ccccc1-c1cc(C(=O)NC(C)C)no1 | 3.16µM* | 13.5µM* | 28.6% | 2.82µM* | ? | ?
Cc1ccc(CNC(=O)CCC2CCCN(C(=O)CCC(F)(F)F)C2)o1 (centres undefined) | 6.1% | 2.9% | . | -12.6% | -0.4% | -0.6%
O=C(c1ccc2nc(N3CCOCC3)sc2c1)N1CCN(C(=O)c2ccco2)CC1 | -1.0% | 4.1% | -7.3% | 1.7% | 12.7% | -12.8%
O=C(NCc1ccco1)c1cc(-c2ccco2)on1 | ? | ? | 1.2% | ? | ? | ?
Nc1ccc(-c2nc3ccccc3o2)cc1 | ? | 6.75µM* | . | ? | ? | ?
O=c1oc(-c2cccs2)nc2ccc(Br)cc12 | 1.7% | ? | -3.6% | -0.8% | 5.3% | ?
COc1ccc(C(=O)Nc2nc(C)c(C(=O)N(C)C)s2)cc1OC | 17.3% | 13.5µM* | ? | 22.4% | ? | ?
COc1ccc(/C(N)=N/OC(=O)CCc2ccccc2)cc1OC | 0.7% | -13.6% | 3.4% | -0.7% | 4.6% | ?
CCOC(=O)COc1ccc(-c2nnn(CC(=O)Nc3ccccc3)n2)cc1 | . | -0.8% | 17.9% | . | . | .
O=C(N/N=C/c1cccc([N+](=O)[O-])c1)c1ccccc1-n1cccc1 | -0.6% | -5.1% | . | 1.0% | -3.5% | ?
CCn1c(SCC(=O)N2c3ccccc3Sc3ccccc32)nnc1-c1ccco1 | -8.1% | 1.3% | -1.3% | -1.3% | -4.6% | ?
Cc1ccc(C)n1-c1nccc(-c2cccs2)n1 | -7.0% | 2.8% | -22.0% | -7.2% | -0.2% | 7.0%
Cc1nc2nc(-c3cccs3)cn2nc1C | 1.41µM* | 10.7µM* | 14.1µM* | 0.501µM* | ? | ?
CCOc1ccc(CNC(=O)C2CCN(c3nnc(-n4c(C)ccc4C)s3)CC2)cc1 | . | -11.3% | -10.0% | . | . | .
N#Cc1cccc(NC(=O)COC(=O)c2cc(S(=O)(=O)Nc3ccccc3Cl)ccc2O)c1 | . | . | . | . | -3.0% | ?
COCCNC(=O)c1cc(-c2cccnc2)nc2ccc(Br)cc12 | 0.3% | ? | 8.8% | 4.3% | 0.1% | -3.2%
COc1ccccc1S(=O)(=O)Cc1ccc(C(=O)N2CCOCC2)o1 | -2.3% | 0.5% | ? | -1.8% | 3.5% | 16.3%
CC(C)(C)OC(=O)C[C@H]1C/C=C\C[C@@H](CC(=O)NCCO)C(=O)NCCOC1=O | . | . | . | . | 7.1% | ?
